# Bioassay records from PubChem.
# TRPML1 blocker: inhibitors of human TRPML1 channel | Q9GZU1 | TRPML1-inducible cells, Ca2+ dye fluorescence, FDSS; hits give low values; inhibition of EC80 agonist-evoked calcium signal | activity change, negative = inhibition, % (no concentration beside the values) | 390,000 tested, 0.02% active | AID 624415; in the data active = activity change below about -50%; inconclusive = between about -30% and that limit;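 note: stimulus is agonist 54-4 at its EC80 concentration; % is set by controls: 0 for no effect and ±100 for the full control effect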
# Target sequence (Q9GZU1 whole entry, looked up): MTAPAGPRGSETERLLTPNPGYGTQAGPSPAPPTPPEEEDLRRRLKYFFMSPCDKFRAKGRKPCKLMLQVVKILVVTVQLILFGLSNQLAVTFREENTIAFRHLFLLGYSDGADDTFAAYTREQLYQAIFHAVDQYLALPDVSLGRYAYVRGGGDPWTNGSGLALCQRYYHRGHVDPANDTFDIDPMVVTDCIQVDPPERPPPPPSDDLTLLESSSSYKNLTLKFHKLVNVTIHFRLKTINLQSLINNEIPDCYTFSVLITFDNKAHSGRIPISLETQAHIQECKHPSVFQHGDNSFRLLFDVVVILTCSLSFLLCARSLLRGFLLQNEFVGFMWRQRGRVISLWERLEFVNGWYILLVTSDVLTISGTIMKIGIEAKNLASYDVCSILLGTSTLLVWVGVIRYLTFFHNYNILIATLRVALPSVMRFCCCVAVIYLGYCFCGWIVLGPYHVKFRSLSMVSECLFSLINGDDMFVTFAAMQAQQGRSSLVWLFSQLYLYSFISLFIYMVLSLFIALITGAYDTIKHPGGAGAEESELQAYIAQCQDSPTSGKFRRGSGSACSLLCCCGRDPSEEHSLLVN
#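 TRPML1-DL cells, Tet-induced overnight (~16 h, 37 °C) at 1,500 cells/well, were loaded with Ca8 no-wash dye plus quencher for 45-90 min at room temperature. Compounds were pinned during FDSS kinetic reading; agonist 54-4 at EC80 (4 uM final) then added.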
# TRPML1 agonist: human mucolipin-1 channel agonism | TRPML1-expressing cells, Ca2+ dye fluorescence, FDSS | activation, % (test concentration not listed) | 410,000 tested, 0.12% active; in the data active = activation above about 50%; inconclusive = mostly about 30% to 49%; note: 0% is about no effect
#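 TRPML1-DL cells, Tet-induced overnight (~16 h, 37 degrees C), loaded 45-90 min at room temperature with Ca8 no-wash calcium dye plus quencher. FDSS fluorescence: 10 s baseline, compound pin-transfer, 110 s agonist read, then EC80 54-4 (4uM final) and 110 s antagonist read.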
# GLP1R cytotox: cytotoxicity counter-screen for GLP-1 receptor inverse agonists; HEK293 cAMP-luciferase reporter cells, luminescence, 24 h; Potency, µM (top dose mostly 38.3 µM), inactives show at the highest dose activity change, negative = inhibition, hits mostly inhibitors; 410,000 tested, 0.13% active;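 note: loss of luciferase light is scored as toxicity; potency is the fitted concentration of half-maximal effect; % is set by controls: 0 for no effect and ±100 for the full control effect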
#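 A 23 nL compound transfer followed 12 hours of cell culture at 37 deg C; exposure then lasted 24 hr. Luciferase assay detection reagent was dispensed and plates read for luminescence after a 12 min room-temperature wait.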
# GLP-1R agonist: GLP-1 receptor (human) agonism; P43220; HEK293 GLP-1R CRE-luciferase, luminescence, 4-6 h; cells express a hypersensitive GLP-1R form; Potency, µM (top dose mostly 45.6 µM), without a hit: top-dose activation, most hits filed as activators; 380,000 tested, 0.007% active; AID 624172; note: potency is the fitted concentration of half-maximal effect; % of control where 0% means no effect
# GLP-1R inv ag: inverse agonists of human GLP-1 receptor; AID 624417; P43220; HEK293 GLP-1R CRE-luciferase, luminescence, 24 h; GLP-1R form is constitutively active; Potency, µM (titrated, usually from 38.3 µM), for the others: at the highest dose activity change, negative = inhibition, usual class: inhibitors; 410,000 tested, 1.6% active; note: potency is the fitted concentration of half-maximal effect; % is set by controls: 0 for no effect and ±100 for the full control effect; nearly all actives have a fitted effect of over 55% in size
#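 Assay principle: reduced luminescence from a cAMP-responsive reporter in HEK293 cells co-expressing a constitutively active GLP-1R. Conditions: 24 hr compound incubation, 37 deg C, 5% CO2.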
# Starred values were filed as active, the others as inactive; u = inconclusive; x = no result shown. Most compounds without a hit are left out; they make up all but 1.8% or so of the library. Unless noted, calls come from the whole dose curve; as a rule, active = well fitted curve in the direction sought with a large enough effect; inconclusive = small, poorly fitted or top-dose-only effect, or another doubt; inactive = no such curve, though single readings can be large; an effect the other way counts as inactive or inconclusive.
SMILES,TRPML1 blocker,TRPML1 agonist,GLP1R cytotox,GLP-1R agonist,GLP-1R inv ag
CNC(=O)c1c(NC(=O)c2ccc(S(=O)(=O)N3CCCc4ccccc43)cc2)sc2c1CCN(C)C2,-15,14,3%,14%,4.5µM*
Cc1cc(C)n(CCCN2CCC(C(=O)Nc3cccc(-c4cccc(F)c4)c3)CC2)n1,14,2,u,-8%,7.1µM*
CC(C)(C)OC(=O)N1CCC(c2cc(-c3cccs3)n[nH]2)CC1,26,0,-4%,21%,10µM*
COc1cc(-c2nc(-c3cccc(Cl)c3)c(-c3ccccc3)[nH]2)cc(OC)c1OC,4,0,u,x,3.5µM*
Cc1ccc(C)c(OCc2cc(C(=O)N3CC[C@@H]4CCCC[C@H]4C3)no2)c1,9,0,7%,2%,11µM*
COc1ccc(NC(=O)c2sccc2-n2cccc2)cc1,-1,0,13%,-5%,u
O=C(Nc1nc(-c2ccc3c(c2)OCCO3)cs1)C1CC(=O)N(c2ccc3c(c2)OCCO3)C1 (configuration not stated),x,0,x,x,x
CCc1ccccc1NC(=O)c1ccc2c(c1)CCCN2S(C)(=O)=O,-15,-1,0%,x,19%
COc1ccc(CNCC(O)COc2ccc3[nH]c(=O)ccc3c2)cc1OC (configuration not stated),x,x,x,-5%,x
COc1cccc(NC(=O)COc2ccccc2C(=O)Nc2ccccc2)c1,x,0,x,x,x
CC(C)Oc1ccc(CNC(=O)CN2C(=O)c3cccnc3Oc3ccc(Cl)cc32)cc1,u,0,-20%,x,u
CCOc1ccc(CNCc2ccccc2Cl)cc1,0,2,-1%,5%,-4%
O=C(c1cc([N+](=O)[O-])ccc1Cl)N1CCc2ccccc21,-4,-1,4%,0%,u
CS/C(Nc1cc(Cl)ccc1Cl)=C(/C#N)C(=O)c1ccco1,-6,-1,-5%,-4%,6.3µM*
Cc1ccc(C)c(N2CCN(S(=O)(=O)c3ccc4c(c3)OCCO4)CC2)c1,-7,4,18%,-3%,u
COC(=O)c1ccc(NC(=O)C2CCN(S(=O)(=O)c3ccc4c(c3)CCCN4C(C)=O)CC2)cc1,2,1,12%,x,18%
S=C(NCCSCc1ccc(Cl)c(Cl)c1)Nc1ccccc1,1,0,u,-6%,u
CCCOc1ccc(Cc2nn3c(=O)/c(=C/c4ccco4)sc3nc2=O)cc1,0,50*,10%,2%,0%
Cc1nc2c(-c3ccc(F)cc3)cnn2c(N)c1-c1ccccc1,11,0,3%,-5%,0.89µM*
COc1ccc(N2CCN(C(c3ccccc3)c3nnnn3C(C)(C)C)CC2)cc1 (configuration not stated),x,2,-5%,9%,3%
C=CCN1C(=O)C(Cc2ccccc2)S/C1=N/N=C/c1cccs1 (configuration not stated),-8,2,12%,7%,11µM*
C/C(=C1/C=Nc2ccccc21)c1ccc(N(C)C)cc1,x,0,x,x,x
NC(=S)N/N=C/c1c(O)ccc2ccccc12,29,0,-14%,-4%,-37%
CCC(C)NC(=O)c1cc2n(n1)CCCN(Cc1ccc(C)cc1)C2=O (configuration not stated),30,0,7%,x,6%
O=C(Oc1c(Br)cc(C(=S)N2CCOCC2)cc1Br)c1ccc(Cl)cc1,29,2,u,-8%,10µM*
Cc1oc(-c2ccc(C(=O)N(C)Cc3ccccc3)cc2)nc1CN1CCc2ccccc21,-8,4,0%,13%,11µM*
Cc1ccc(NC(=O)c2cc(S(=O)(=O)N3CCCc4ccccc43)ccc2F)cc1F,62,5,9%,x,13µM*
CCC(=O)N1CCc2cc(S(=O)(=O)NC(Cc3ccccc3)C(=O)Nc3ccc(Cl)cc3)ccc21 (configuration not stated),17,2,0%,x,4%
CC(C)(C)C(=O)Cn1c(=O)n(-c2ccccc2)c(=O)c2c3c(sc21)CCC3,-12,1,-13%,x,-25%
